Experimental data: PubChem BioAssay (NCI)
The panel holds about 79,000 compounds, 15% with a hit somewhere; the sample as a whole holds those more often. A number with no mark means an inactive call. Activity calls are given as the source filed them. No stated cut-off is given here; in the data, active means growth inhibition above about 70%; inactive means the rest.

Legend:
[1] = NCI Yeast Anticancer Drug Screen. Data for the rad50 strain (AID 155);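 further: 0% = growth of vehicle-only cultures of the same strain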; settings: S. cerevisiae rad50 strain growth inhibition; at 50.0 µM; stronger effect = higher value
How it was run: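 Yeast carrying a defined DNA repair defect were exposed to test compounds, and growth was compared with vehicle-treated controls to give percent inhibition.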

[2] = NCI Yeast Anticancer Drug Screen. Data for the mec2-1 strain (AID 157); settings: S. cerevisiae mec2-1 strain, at 50.0 µM, stronger effect = higher value
How it was run: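 Growth inhibition is read against vehicle-treated controls after compound exposure of the mec2-1 yeast strain, which is defective in DNA damage repair or cell cycle control.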

[3] = NCI Yeast Anticancer Drug Screen. Data for the sgs1 mgt1 strain (AID 161);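 further: 0% = growth of cultures given vehicle only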; settings: S. cerevisiae sgs1 mgt1 strain, at 50.0 µM, stronger effect = higher value
How it was run: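 This yeast growth screen uses a strain with defined DNA-repair lesions; compound-treated growth is compared with vehicle-treated growth.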

[4] = NCI Yeast Anticancer Drug Screen. Data for the cln2 rad14 strain (AID 165);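 further: 0% = growth equal to vehicle treated cultures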; settings: S. cerevisiae cln2 rad14 strain, at 50.0 µM, stronger effect = higher value
How it was run: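 Growth inhibition, relative to vehicle-treated controls, is the read-out. The test organism is a yeast strain with defined genetic alterations, cln2 rad14.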

[5] = NCI Yeast Anticancer Drug Screen. Data for the bub3 strain (AID 167); settings: S. cerevisiae bub3 mutant strain, at 50.0 µM, stronger effect = higher value
How it was run: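 Compounds were applied to a genetically altered yeast strain carrying a cell-cycle control defect. Growth inhibition was scored against vehicle-treated controls.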

[6] = NCI Yeast Anticancer Drug Screen. Data for the mlh1 rad18 strain (AID 175); settings: S. cerevisiae mlh1 rad18 strain growth inhibition; at 50.0 µM; stronger effect = higher value
How it was run: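 Cells of a genetically altered yeast strain, deficient in DNA damage repair, were treated with compound. Their growth was then compared with that of vehicle-treated cultures to give inhibition.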

SMILES	growth inhibition [1]	growth inhibition [2] [%]	growth inhibition [3]	growth inhibition [4] [%]	growth inhibition [5] [%]	growth inhibition [6]
CC(C)(C)c1ccc(O)c(Sc2cc(C(C)(C)C)ccc2O)c1	5.8%	-24.9	7.95%	-33.4	12.6	-15.2%
O=C(CCCc1ccc([N+](=O)[O-])cc1)c1ccccc1	-5.85%	-5.55	1.2%	-28.4	3.5	-4.65%
Cc1cc(=O)n2ccnc2[nH]1	24.2%	11.3	6.2%	19.1	9.65	20.1%
O=C(O)c1ccn(-c2cccc(-n3ccc(C(=O)O)n3)n2)n1	-1.05%	-17.1	2.25%	-47.7	-15.4	-7.1%
CN1CCC(c2ccccc2)(c2ccccc2)OC1	3.7%	6.85	6.9%	-8.45	9.95	5.15%
CCNC(=O)Nc1nc2ccccc2s1	-27.8%	-13	1.75%	-90.7	-23.8	-21.4%
CN(C)CCNC(=O)c1cccc2[nH]c(-c3ccncc3)nc12	5.9%	-16.2	-37.4%	-19.9	-48	-89.1%
CCCCCCCCCCCCCCCC(=O)N=C(C(N)=O)C(N)=O	4.25%	-35	-14.7%	-54	-22.6	-19.9%
COc1c2cccc(Cl)c2cc2c(Cl)cccc12	6.3%	-6.15	1.3%	18.8	-11.2	12.5%
COc1ccc2c(c1)OC(OC)(c1ccc(OC)c(OC)c1)C(O)(OC)C2=O (stereo unspecified)	39.4%	14.8	27.6%	19.6	11.8	29%
O=C(Nc1ccc(NC(=O)Nc2ccc(C3=NCCN3)cc2)cc1)Nc1ccc(C2=NCCN2)cc1	-7.7%	7.15	7.65%	-1.7	-21.1	-19.6%
Cc1nc(N)nc(C)c1N=Nc1ccc(Br)cc1Br	41.2%	4.5	20.5%	5.05	0.6	15%
O/N=C/c1cc2c(cc1Br)OCO2	-4.2%	-9.9	-18.9%	-9.75	-16.9	-17.6%
O=S(=O)(O)CCCCCO	-6.45%	-18.7	-15.7%	-46.8	-2.85	-9.95%
CCCCCC/C(C)=N/O	-1.8%	3.75	0.8%	4.85	10.7	-6.2%
CC(C)(C)N(OC(=O)c1ccc(C#N)cc1)c1ccccc1	15.4%	11.6	3.55%	7.75	4.2	3.35%
O=c1c2ccccc2c2cc3nc4ccc([N+](=O)[O-])cc4c(=O)n3c3cccc1c23	-0.15%	-2.65	-15.7%	6.15	-4.9	-10.4%
Nc1ccccc1N	-7.9%	-13.3	14.4%	-4.5	-29.9	-0.35%
O=C1NC(N2CCOCC2)=N/C1=C\c1ccccc1	8%	11.2	-9.8%	-3.65	-1.2	-15.3%
CC1=C(O[Si](C(C)C)(C(C)C)C(C)C)C2CC1(OS(=O)(=O)C(F)(F)F)[C@H]1C(=O)N(c3ccccc3)C(=O)[C@@H]21 (stereo partly specified)	-4.8%	-11.4	0.3%	17.4	5.2	-20.9%
COc1ccc(C(=O)c2ccccc2)cc1OC	2.95%	13.8	-4.25%	-21.4	-1.2	-7.85%

SMILES	growth inhibition [1]	growth inhibition [2] [%]	growth inhibition [3]	growth inhibition [4] [%]	growth inhibition [5] [%]	growth inhibition [6]
Cc1cc(N(CCC#N)CCC#N)ccc1/C=C1N=C(/C=C\c2ccccc2)N(c2ccc(C(=O)O)cc2)C\1=O	-3.65%	-45.5	-16.9%	-6.3	-16.4	-26.1%
CCCCCCCCCC(=O)N/N=C/c1ccncc1	97.2% (active)	23.1	98.8% (active)	9.35	26.2	98.3% (active)
CCC(O)(C#CCl)CC	11.6%	-10.9	10%	10.2	-29.1	11.1%
CC(=O)C1CCC2C3C=C(C)C4=CC(=O)CCC4(C)C3(F)C(=O)CC12C (stereo unspecified)	13.8%	-12.2	6%	-13.1	14.2	15.9%
C=C(Br)CNC(=O)Nc1ccccn1	-10.2%	4.55	-3.3%	-4.15	-4.85	-8.75%
CCCC#CCN(CCCC)CCCC	-8.95%	0.15	-3.8%	-7.9	58	-20.1%
CN1CNC(=S)NC1	10.2%	-7.85	11%	17.6	20.9	15.2%
O=[N+]([O-])c1cc(/C=N\NS(=O)(=O)c2ccc(Cl)cc2)c(O)c([N+](=O)[O-])c1	26.9%	7.2	3.9%	-1.35	8.75	8.6%
CN1C(=O)N(C)C2(CCN(CCCCCCF)CC2)C1=O	-10.2%	-19.9	-34.2%	-6.9	-18.6	-29.4%
Cc1cc2nc3c(N)ccc(N)c3nc2cc1N	5.2%	4.3	-0.65%	-17.6	-29.1	-7.7%
CC1(C)COC(c2ccc(C(F)(F)F)cc2C(O)c2ccc3ccccc3c2)=N1 (stereo unspecified)	11.8%	-2.15	3.8%	10.3	-3.3	10.3%
O=S(=O)(O/C(=C(\OS(=O)(=O)C(F)(F)C(F)(F)C(F)(F)C(F)(F)F)c1ccccc1)c1ccccc1)C(F)(F)C(F)(F)C(F)(F)C(F)(F)F	-6%	-14.1	-23.4%	-18.1	7.9	-5.85%
COc1ccc(-c2cc(=O)c3cc(C)c(C)c(C#N)c3o2)cc1	-25.9%	-29.6	-35.8%	-17.5	-29.9	-37.5%
CC(=O)O[C@H]1C[C@H]2CC[C@@]1(C)C2(C)C	0.85%	-4.45	-5.55%	-24.8	-1.1	7.95%
O=C(C[n+]1ccccc1Br)c1ccc(I)cc1	-32.9%	2	10.3%	-6.95	17.1	29.9%
Cc1nc2ccccc2c(=O)n1-c1ccc(-c2nnc(Sc3nnc(-c4ccc(-n5c(C)nc6ccccc6c5=O)cc4)n3-c3ccccc3)n2-c2ccccc2)cc1	16.6%	-3.35	8.2%	-17.6	11.3	30.1%
O=C(NCCCCCCNC(=O)c1cc(-c2ccccc2)nc2ccccc12)c1cc(-c2ccccc2)nc2ccccc12	-33%	-18	-42.6%	-17.4	-27.3	-17.4%
CCC(=O)N1C(=O)OCC1C(C)C (stereo unspecified)	-2.8%	-21.4	-22.3%	13.1	-9.35	14.8%
CC(C)OC(=O)CCCCCc1ccccc1	6%	-2.7	-29.1%	7.85	2.1	-8.4%
Nc1ccc(S(=O)(=O)O)cc1N	-15.3%	-11.1	-8%	-19.5	2.95	-4.5%
